This note sets out measurements from PubChem BioAssay (NCATS).

Results filed as inconclusive are left out. A call without a number means that no potency is given here. Activity calls are given as the source filed them. The call rests on the fitted dose curve; in most records, active means well fitted cell-killing curve with a large enough effect; inconclusive means small, poorly fitted or top-dose-only effect; inactive means flat fitted curve, though single readings scatter.

A short description of the assay: Cellular viability qHTS for adrenocortical cancer (ACC) cell line NCI-H295R (AID 1963990). Further: nearly all actives have a fitted effect of over 60% in size. The note with it: CellTiter-Glo ATP luminescence, 48 h; series mostly up to 46.1 µM. An outline of the steps: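 CellTiter-Glo ATP luminescence, read 48 h after compound addition, measured viability of NCI-H295R adrenocortical cells grown serum-free with ITS. Final concentrations spanned up to 46 uM. Data normalized to DMSO and doxorubicin, fitted for IC50 and maximal response.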
Background: qHTS replaces the single test concentration by a dilution series.
Take `CCC(C(=O)OCCN(CC)CC)c1ccccc1` (configuration not stated): the Potency entry is “inactive”.
As to `C=CC(=O)Nc1cc(N2CCN(CC)CC2)ccc1Nc1cc(N(C)C(=O)Nc2c(Cl)c(OC)cc(OC)c2Cl)ncn1`, the Potency entry is “inactive”.
Then `Cc1[nH]cnc1CN1CCN(C(=O)N[C@@H](CC(C)C)C(=O)O)[C@@H](Cc2ccccc2)C1=O`, with “inactive”; and `CNC(=O)CCc1cc(-c2ccc(-c3ccc(C(F)(F)F)cc3)cc2)n(-c2ccc(N3CCNCC3)cc2)n1`, with 7.08 µM (active); and `CCOC(=O)[C@@](C)(N)Cc1ccc(O)c(O)c1`, with “inactive”.
The same measure for `C#C[C@]1(O)CC[C@H]2[C@@H]3CCc4cc(OC)ccc4[C@H]3CC[C@@]21C`: “inactive”; for `C[C@@H](N)C(=O)O`: “inactive”; for `COCCN1CCN(Cc2ccc(-c3n[nH]c4c3C(=O)c3c(NC(=O)NN5CCOCC5)cccc3-4)cc2)CC1`: 0.891 µM (active).
The same measure for `CCN1CCN(Cc2ccc(NC(=O)c3ccc(C)c(/C=C/c4cnc5[nH]ccc5c4OC)c3)cc2C(F)(F)F)CC1`: 6.31 µM (active); for `C[C@]12CCC(=O)C=C1CC[C@H]1[C@@H]3CC[C@](O)(C(=O)CO)[C@@]3(C)C[C@H](O)[C@@]12F`: “inactive”; for `CN[C@@H](C)C(=O)N[C@H](C(=O)N1CCC[C@H]1C(=O)Nc1sc(-c2ncco2)nc1-c1ccccc1)C1CCCCC1`: “inactive”.
Consider `Cc1c(CN2CCC(Nc3ncnc4sc(CC(F)(F)F)cc34)CC2)ccc2c1cc(C#N)n2Cc1cn[nH]c1`, for which the Potency is 6.31 µM (active).
The same measure for `COc1cc([C@H]2Oc3cc([C@H]4Oc5cc(O)cc(O)c5C(=O)[C@@H]4O)ccc3O[C@@H]2CO)ccc1O`: “inactive”.
The same measure for `Cc1cccn2c(=O)c(-c3nnn[nH]3)cnc12`: “inactive”; for `CCCCNc1ccc(C(=O)OCCN(C)C)cc1`: “inactive”.
Take `C[N+](C)(C)CC[N+]1(C)Cc2c(Cl)c(Cl)c(Cl)c(Cl)c2C1`: the Potency result was “inactive”.
Regarding `CCOc1c(N2CCOCC2)cnn(C)c1=O`, the Potency result was “inactive”.
